# Assay results taken from PubChem BioAssay.
# Molecular target: Calmodulin-1 (Homo sapiens) (UniProt P0DP23)
# Experiment: CALM1 binders on microarrays, EGTA buffer, profiling panel, biochemical, small-molecule microarray, Cy5-labelled CALM1 (AID 1111);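 note: labelled calmodulin applied in Tris saline Tween buffer holding calcium plus EGTA and DTT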
# Conditions: Cy5-CALM1 binding fluorescence, higher = more signal
row,SMILES,composite z-score
1,CCCCCN1CC=CC23O[C@@H]4/C=C\CCC(C)OC(=O)C4[C@H]2C(=O)N(CCCCCO)[C@@H]3C1=O (some centres not stated),-0.476
2,CC(C)Cc1ccc(CN2CC[C@@H](NS(=O)(=O)c3ccccc3)C2)cc1,-0.856
3,C=CCC(OC(C)=O)[C@@H]1[C@@H](N(Cc2cccc3ccccc23)C(=O)c2ccc(C)cc2)c2cc(OCCCO)ccc2N1C(=O)Cc1ccc(OC)cc1 (some centres not stated),0.327
4,CN1C(=O)C2C=CC(C(O)c3ccccn3)N(Nc3ccccc3)C2C1=O (configuration not stated),-0.163
5,COc1cccc(C(=O)O[C@H]2CC[C@]3(C)C4=C(CCC3C2(C)C)[C@]2(C)CC[C@H]([C@H](C)CCCC(C)C)[C@@]2(C)CC4)c1 (some centres not stated),-0.0348
6,COc1ccc(C(=O)Nc2cccc(CN3C(=O)[C@@]4(O[C@@H](CCn5cc(CCO)nn5)[C@H]([Si](C)(C)c5ccc(OC)cc5)[C@H]4C)c4ccccc43)c2)cc1,0.468
7,O=C1N(CCS(=O)(=O)c2ccccc2)Cc2ccccc2C[C@]12N=C(c1ccc(OCCCO)cc1)O[C@@H]2c1ccccc1,2.54
